High-throughput results as filed in PubChem BioAssay.
hcDAF-12 act – activators of H. contortus DAF-12 nuclear receptor; HEK293 hcDAF-12 lit1-tk-luc reporter, luminescence; 0% DMSO, 100% Δ7-dafachronic acid; activation, % at 6.8 µM; AID 652067; 370,000 tested, 1.4% active;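 active = activation above the mean of all tested compounds plus 3 SD, cut at about 5.5% in these data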;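 note: 100% = response to 3 µM Δ7-dafachronic acid high control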
DAX1 inh-1 – NR0B1 (DAX1) inhibition | P51843 | HEK293 Gal4-DAX1 luciferase reporter, luminescence | inhibition, % at 6.75 µM | 340,000 tested, 0.99% active;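 active = inhibition above the mean over all tested compounds plus 3 SD, cut at about 4.2% in these data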;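 note: 0% = DAX1-transfected cells with DMSO and 100% = empty-vector control cells with DMSO; inhibition shows as a rise in luminescence from relieved DAX1 repression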
Target sequence (P51843 207-470 limits assumed): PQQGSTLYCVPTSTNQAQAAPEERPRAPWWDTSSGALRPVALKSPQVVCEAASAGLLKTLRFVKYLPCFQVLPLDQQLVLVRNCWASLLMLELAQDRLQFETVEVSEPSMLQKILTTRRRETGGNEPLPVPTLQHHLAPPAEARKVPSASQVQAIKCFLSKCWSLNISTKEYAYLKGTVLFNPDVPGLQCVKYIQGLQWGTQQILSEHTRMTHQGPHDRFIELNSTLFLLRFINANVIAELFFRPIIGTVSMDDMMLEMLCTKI
DAX1 inh-2 – DAX1 (NR0B1) inhibition, primary screen | HEK293T StAR-luciferase reporter, SF-1/DAX-1 repression relief | inhibition, % at 6.8 µM | 370,000 tested, 1.1% active;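 active = inhibition above the mean over all tested compounds plus 3 SD, cut at about 3.6% in these data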;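 note: 0% = DAX-1 cells with DMSO and 100% = cells lacking DAX-1 with DMSO; higher inhibition means more luminescence from relief of DAX-1 repression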
ssDAF-12 act – activators of S. stercoralis DAF-12 nuclear receptor; activation, % at 6.8 µM; HEK293 ssDAF-12/GRIP1 lit1-tk-luc reporter, luminescence; % of 3 µM dafachronic acid response; 370,000 tested, 1% active;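 active = activation above the mean over all tested compounds plus 3 SD, cut at about 0.9% in these data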;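 note: 0% = DMSO-only wells and 100% = 3 µM delta7-dafachronic acid wells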
hgDAF12 agonist – agonists of H. glycines DAF-12 nuclear receptor | HEK293 GAL4-hgDAF12 UAS-luciferase reporter, agonist luminescence; normalized to butyrate control | activation, % at 6.8 µM | 370,000 tested, 1.8% active | AID 687014;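 active = activation above a cutoff set at the mean of all screened compounds plus 3 SD, cut at about 10% in these data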;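 note: 0% = DMSO wells and 100% = sodium butyrate wells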
* hit, by the source's call; nt = not tested or not shown. Compounds with a hit are over-represented: about 4.1% of the library has one in this group of screens.

SMILES	hcDAF-12 act	DAX1 inh-1	DAX1 inh-2	ssDAF-12 act	hgDAF12 agonist
COC(=O)c1cc(-c2cccs2)c(=O)n2c1CCC2	-2	nt	1	0	0
C/C(=N\Nc1ccc(C(F)(F)F)cn1)c1ccncc1	0	0	4.0*	-1	4
S=c1nc[nH]c2c1[nH]c1ccccc12	5	2	0	0	0
COC(=O)c1ccc(CN2CCCC(CO)(Cc3ccc(F)cc3F)C2)cc1 (centres undefined)	-2	-1	0	1.0*	-1
CC(C)CN1C(=O)[C@@]2(CC(=O)N(C)C2c2ccccc2)c2cc(-n3cc(CCc4ccccc4)nn3)ccc21 (some centres undefined)	-3	nt	2	-1	0
COc1cccc(C(=O)NC2=NCCS2)c1	5	2	3	1	11*
COC(=O)c1ccc2nc(-c3ccc(C)cc3)c(Cc3ccsc3)n2c1	0	nt	1	-1	9
O=C(Nc1nnc(CC(c2ccccc2)c2ccccc2)s1)c1ccco1	-1	4.5*	-1	-1	-2
Cc1noc(NS(=O)(=O)c2ccc(N/C=C\C(=O)c3cccc4ccccc34)cc2)c1C	1	6.6*	2	0	1
O=C(c1ccco1)[C@@H]1[C@@H]2C(=O)N(c3ccc(F)cc3)C(=O)[C@@H]2C2c3ccccc3C=CN21 (some centres undefined)	5	nt	0	0	3
COc1cc(C2N=C(c3ccccc3)NO2)cc(Br)c1O (centres undefined)	1	-1	0	0	4
O=C(Nc1ccc(N2CCCC2)cc1)c1cccc(Cl)c1	6.0*	2	3	0	12*
COC(=O)c1cc(-c2ccc(OC)cc2)on1	-2	-1	0	-2	-1
O=C(Oc1ccc2ccccc2c1Br)N1CCCCCC1	6.5*	-2	3	-1	0
COC(=O)[C@]12C=CCN1[C@H](c1ccc(OC)c(OC)c1)c1c(c3ccccc3n1S(=O)(=O)c1ccc(C)cc1)C2	1	nt	1	3.8*	2
Cc1cccc(NC(=O)Cn2c(O)c(N=NC(=O)c3ccccc3O)c3ccccc32)c1	6.0*	-1	0	1	2
CCc1cc2c(=O)c(-c3nc4ccccc4[nH]3)coc2c(CN2CCCCC2)c1O	-1	-1	0	-1	-2
Cc1ccc(NC(=O)Cc2cccc(OC(F)F)c2)c(S(=O)(=O)N2CCOCC2)c1	-1	nt	-1	-2	0
O=c1cc(-c2ccccc2)oc2ccccc12	0	6.0*	3	-1	7
COc1ccc(S[C@]2(C(=O)N3CCOCC3)CC(=O)N(c3ccc(OC)cc3)[C@@H]2c2ccc(OC)cc2)cc1	-1	nt	-1	-1	2
Cc1ccc(S(=O)(=O)NCc2ccc(C(=O)N3CCN(c4ccc([N+](=O)[O-])cc4)CC3)cc2)cc1	-6	-2	-11	-3	-2
Cc1ccc(NCc2ccccc2F)cc1	6.2*	0	0	0	4
CCS(=O)(=O)N1CCc2nc(-c3ccccc3)sc2C1	3	4.9*	2	0	12*
O=C(Nc1ccc(F)cc1)c1ccccc1F	6.3*	1	2	-1	4
O=C1C=C(c2ccc(CO)cc2)C[C@@H](c2ccc(F)cc2)C1	1	0	-1	-1	2
SMILES	hcDAF-12 act	DAX1 inh-1	DAX1 inh-2	ssDAF-12 act	hgDAF12 agonist
COc1cccc(-c2cc(NC=O)c3ncc(-c4ccc(C(C)=O)cc4)n3c2)c1	5	nt	-5	0	11*
CC(C)C[C@H]1COc2cccc(N3CCSCC3)c2S(=O)(=O)N1C	-2	nt	0	-1	0
Cc1cc(=O)[nH]c(N/N=C/c2ccc(N(C)C)cc2)n1	-1	0	0	-1	1
Cc1cc(NC(=O)CN2CCN(c3ccccc3O)CC2)no1	0	0	0	1.1*	0
C=CCn1c(Cc2cccs2)nnc1SCC(=O)Nc1ccc(C)cc1	-3	nt	0	-1	-2
Cc1cccc(NC(=S)Nc2ccccn2)c1	5	5.3*	1	1.0*	7
CCC(C)N(C(=O)CSc1nncn1C)C1CCS(=O)(=O)C1 (centres undefined)	-1	0	0	-1	0
O=c1c(-c2cccs2)nc2ccccc2n1C(c1ccccn1)c1nc2ccccc2[nH]1 (centres undefined)	2	nt	3	0	12*
COCCOc1ccc(C(F)(F)F)cc1NC(=O)CN1C(=O)NC(C)(c2ccc3c(c2)OCO3)C1=O (centres undefined)	-2	7.6*	-1	-1	-4
CCCCN(C(=O)CSc1cc(C)c2ccc(OC)cc2n1)c1c(N)n(Cc2ccccc2)c(=O)[nH]c1=O	2	0	0	4.8*	-4
CC(=O)Nc1ccc(N(C(=O)c2ccco2)C(C(=O)NC2CCCCC2)c2ccccc2)cc1 (centres undefined)	-2	0	0	-1	-2
CC(C)CCN1C(Nc2ccccc2)=NC[C@@H]1CC(C)C	6.3*	1	-1	0	1
C[C@@H](NC(=O)c1ccc(C#Cc2cccc(F)c2)cn1)C(C)(C)O	-2	nt	-1	-1	1
Cc1ccc(C(=O)Nc2cccc(C(=O)N/N=C/c3ccc(O)cc3)c2)cc1	5.9*	-1	1	0	7
CN(C)CCCNC(=O)CC1C[C@H](C(=O)N2CCOCC2)[C@@]2(CCC3CCCC3)c3[nH]c4ccccc4c3CCN2C1=O (some centres undefined)	0	4.3*	3.7*	0	2
COc1ccc(NC(=S)N/C(=N/S(=O)(=O)c2ccc(C)cc2)c2ccccc2)cc1	1	0	2	0	5
CN(C)c1ccc(/C=N/NC(=O)CN2CCCCC2)cc1Br	-2	1	1	1.3*	-1
Cc1ccc(CN2CCN(Cc3c[nH]c4ccccc34)CC2CCO)o1 (centres undefined)	2	-1	0	1	-6
CCOc1cc(-c2nc3ccccc3s2)ccc1O	2	1	1	-1	11*
C/C(=N\NC(=S)Nc1ccc(F)cc1)c1ccc2c(c1)OCCO2	4	2	-1	0	4
CC(=O)Nc1c(O)nc(SCC(=O)Nc2cccc(C)c2)[nH]c1=O	0	1	0	-1	0
NC(CO)(CO)COCc1ccccc1	2	1	0	1.3*	0
Cc1ccc(S(=O)(=O)NC(=O)c2cc(C)n(CC(c3ccccc3)N(C)C)c2C)cc1 (centres undefined)	0	5.5*	-1	-1	0
c1ccc(Sc2ccncc2)cc1	1	5.7*	0	-1	0
O=C(Nc1ccc([N+](=O)[O-])cc1)N1CCCCCC1	0	1	4.1*	-1	1
N#Cc1ccccc1NC(=O)c1cc(=O)c2ccccc2o1	-1	1	1	-2	11*
